# About 16,000 (4.4%) of roughly 360,000 compounds were called active. Another 9% or so got no clear call; they are omitted. Only a selection was taken, and actives are over-represented in it overall. Unmarked numbers belong to inactive results. The call rests on the fitted dose curve; in most records, active means well fitted inhibition curve with a large enough effect; inconclusive means small, poorly fitted or top-dose-only effect; inactive means no such curve, though single readings can be large or run the other way.
# Molecular target: Bromodomain adjacent to zinc finger domain protein 2B (Homo sapiens) (UniProt Q9UIF8)
# Assay: qHTS Assay for Inhibitors of BAZ2B; further: nearly all actives have a fitted effect of over 60% in size
# Conditions: AlphaScreen BAZ2B-H3K14Ac peptide displacement; series mostly up to 114 µM; activity change, negative = inhibition: at the top concentration
# In short: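 BAZ2B (50 nM) with biotin-H3(5-23)K14Ac peptide (50 nM) in PBS pH 7.4, 0.01% Tween-20, preformed 30 min, then compound 30 min at room temperature; top concentration 110uM. AlphaScreen streptavidin donor/nickel chelate acceptor beads (10 ug/mL final), 20 min dark, signal read.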
# On the % scale 0 is the no-effect control and ±100 the full control effect; potency means the concentration at half of the fitted maximal effect.
# Sequence of Bromodomain adjacent to zinc finger domain protein 2B (Homo sapiens) (Q9UIF8 whole entry, looked up, the tested form may be a part): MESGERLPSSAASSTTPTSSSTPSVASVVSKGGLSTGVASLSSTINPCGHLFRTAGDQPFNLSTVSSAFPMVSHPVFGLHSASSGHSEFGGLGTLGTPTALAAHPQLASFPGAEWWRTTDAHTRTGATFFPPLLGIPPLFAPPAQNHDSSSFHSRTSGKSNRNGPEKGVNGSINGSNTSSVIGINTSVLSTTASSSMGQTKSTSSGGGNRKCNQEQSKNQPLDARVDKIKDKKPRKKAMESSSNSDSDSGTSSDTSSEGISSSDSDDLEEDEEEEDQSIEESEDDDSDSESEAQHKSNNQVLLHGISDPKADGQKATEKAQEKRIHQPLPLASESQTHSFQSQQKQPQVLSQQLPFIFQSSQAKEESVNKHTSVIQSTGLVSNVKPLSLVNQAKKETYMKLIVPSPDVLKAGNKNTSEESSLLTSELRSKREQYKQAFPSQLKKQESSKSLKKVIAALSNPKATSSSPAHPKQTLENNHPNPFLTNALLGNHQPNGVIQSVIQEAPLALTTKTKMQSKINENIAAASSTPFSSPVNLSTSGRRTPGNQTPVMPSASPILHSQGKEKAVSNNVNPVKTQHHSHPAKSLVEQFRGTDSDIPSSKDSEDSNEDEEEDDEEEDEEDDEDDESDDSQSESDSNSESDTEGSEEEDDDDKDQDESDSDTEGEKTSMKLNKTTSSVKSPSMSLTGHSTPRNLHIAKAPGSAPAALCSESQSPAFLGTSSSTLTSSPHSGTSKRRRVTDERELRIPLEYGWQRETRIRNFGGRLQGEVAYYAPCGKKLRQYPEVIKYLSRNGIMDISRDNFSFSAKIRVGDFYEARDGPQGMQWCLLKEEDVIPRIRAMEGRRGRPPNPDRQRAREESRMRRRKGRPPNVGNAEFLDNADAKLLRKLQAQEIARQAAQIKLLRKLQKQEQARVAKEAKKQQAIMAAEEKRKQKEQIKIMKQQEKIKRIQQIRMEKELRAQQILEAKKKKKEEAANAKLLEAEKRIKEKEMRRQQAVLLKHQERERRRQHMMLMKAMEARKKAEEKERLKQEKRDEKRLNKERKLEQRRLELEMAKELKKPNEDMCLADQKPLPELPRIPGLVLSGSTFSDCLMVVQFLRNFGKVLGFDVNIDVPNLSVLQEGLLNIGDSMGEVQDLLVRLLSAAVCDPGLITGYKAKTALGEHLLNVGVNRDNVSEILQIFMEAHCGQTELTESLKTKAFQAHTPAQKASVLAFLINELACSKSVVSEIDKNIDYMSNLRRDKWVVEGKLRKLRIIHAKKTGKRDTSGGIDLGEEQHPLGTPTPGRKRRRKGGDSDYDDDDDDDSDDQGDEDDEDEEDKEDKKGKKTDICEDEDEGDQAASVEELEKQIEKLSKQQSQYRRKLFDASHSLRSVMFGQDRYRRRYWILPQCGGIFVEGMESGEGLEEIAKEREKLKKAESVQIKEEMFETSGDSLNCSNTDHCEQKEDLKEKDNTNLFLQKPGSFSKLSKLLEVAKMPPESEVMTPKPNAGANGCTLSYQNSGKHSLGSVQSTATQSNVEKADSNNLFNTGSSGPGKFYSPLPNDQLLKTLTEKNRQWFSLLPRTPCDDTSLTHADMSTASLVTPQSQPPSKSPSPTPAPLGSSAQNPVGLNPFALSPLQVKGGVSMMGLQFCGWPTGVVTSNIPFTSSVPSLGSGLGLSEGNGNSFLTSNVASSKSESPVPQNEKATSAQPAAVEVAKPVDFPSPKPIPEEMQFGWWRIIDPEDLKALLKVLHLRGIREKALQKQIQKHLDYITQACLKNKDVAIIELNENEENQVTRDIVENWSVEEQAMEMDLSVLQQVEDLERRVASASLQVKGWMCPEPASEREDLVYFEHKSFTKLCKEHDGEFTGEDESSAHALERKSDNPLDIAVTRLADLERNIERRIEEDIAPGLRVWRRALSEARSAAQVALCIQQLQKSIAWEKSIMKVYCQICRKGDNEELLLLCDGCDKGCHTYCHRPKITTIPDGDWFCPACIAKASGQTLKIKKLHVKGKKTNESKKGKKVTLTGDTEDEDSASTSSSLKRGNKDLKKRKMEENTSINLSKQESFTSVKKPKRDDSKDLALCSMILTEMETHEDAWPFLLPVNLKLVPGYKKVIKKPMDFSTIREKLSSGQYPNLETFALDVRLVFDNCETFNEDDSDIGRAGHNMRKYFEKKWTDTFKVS
Structure (SMILES),"activity change, negative = inhibition",Potency
CC(=O)c1c(C)[nH]c(=S)c(C#N)c1-c1ccc(F)cc1,,79.4 µM (active)
COc1ccc(N2CC(NS(=O)(=O)c3ccc4ccccc4c3)CC2=O)cc1 (stereo not drawn),-3.73%,
N#Cc1ccc(CSc2nnc3ccccn23)cc1,-0.806%,
COc1cccc(/C=N\NC(=O)C2=NNC(=O)C2C)c1O (stereo not drawn),,50.1 µM (active)
O=C(Nc1nnc(CCOCCOCCc2nnc(NC(=O)c3ccco3)s2)s1)c1ccco1,-25.7%,
O=C(CSc1nc(=O)[nH]c2c1CCCC2)Nc1cc(C(F)(F)F)ccc1Cl,-4.05%,
COc1ccc(OC)c(CNC(=O)Cn2nc(C)c3c(C)n(-c4ccccc4)nc3c2=O)c1,-15.4%,
COc1c(O)cc2oc(-c3ccc(O)c(O)c3)cc(=O)c2c1O,,50.1 µM (active)
CC(C)(C)c1ccc(NC(=O)COC(=O)CCc2nc3ccccc3c(=O)[nH]2)cc1,-28.6%,
O=C(c1ccc2c(c1)N(Cc1ccc(Cl)cc1)C(=O)c1ccccc1S2(=O)=O)N1CCCCC1,-21%,
CCn1c(=O)cc(OCC(=O)Nc2cc(Cl)c(OC)cc2OC)c2ccccc21,-13.1%,
CC1(C)NC(=O)N(CCOc2cccc(Oc3ccccc3)c2)C1=O,2.52%,
CC(OC(=O)CN1C(=O)COc2ccccc21)C(=O)NCc1ccc(F)cc1 (stereo not drawn),13.9%,
COC/C=C/C1=CC2=CC(=O)C(C)(OC(=O)CCC(=O)OC)C(=O)C2=CO1 (stereo not drawn),,50.1 µM (active)
O=C(CCS(=O)(=O)c1ccc2c(c1)NC(=O)CO2)Nc1cccc(C(F)(F)F)c1,-2.62%,
Cc1cccn2c(=O)c(C=O)c(Nc3ccc(S(N)(=O)=O)cc3)nc12,6.46%,
CCOc1ccc(NC(=O)c2cc3c(=O)n(Cc4cccs4)ccc3nc2C)cc1,-15.9%,
COc1ccc(CNc2nc(-c3ccc(Cl)cc3)nn2C(=O)c2ccccc2)cc1,8.67%,
COc1ccc(CC(=O)Nc2nc3n(n2)C(c2ccccc2)CC(=O)N3)cc1OC (stereo not drawn),-28.7%,
O=C(NCCS(=O)(=O)N1CCN(c2ccc(F)cc2)CC1)c1ccccc1Br,-5.66%,
CCS(=O)(=O)c1nc(S(=O)(=O)c2ccc(C)cc2)c(NCc2ccc(Cl)cc2)s1,-7.97%,
COc1ccc(NC(=O)CSc2nc3ncccc3[nH]2)c(OC)c1,19.4%,
COc1ccc(-c2cn3nc(N4CCCC(C(=O)NCCCOC(C)C)C4)sc3n2)cc1 (stereo not drawn),-28%,
CC1CCN(S(=O)(=O)c2nnc(NC(=O)COc3ccccc3F)s2)CC1,0.509%,
Cc1ccc(F)cc1NC(=O)CCSc1nc(-c2ccco2)cc(C(F)(F)F)n1,-4.98%,
CC1CCN(S(=O)(=O)c2ccc3c(c2)N(CC(=O)NCc2ccccc2Cl)C(=O)CO3)CC1,-6.03%,
O=C(CCn1c(=O)c2sccc2n(Cc2ccc(F)cc2)c1=O)NCc1ccc2c(c1)OCO2,-21.3%,

Structure (SMILES),"activity change, negative = inhibition",Potency
CCC(=O)N1N=C(c2ccc(OC)cc2)CC1c1cn(-c2ccccc2)nc1-c1cccs1 (stereo not drawn),-5.53%,
COCCNC(=S)N1CCC(NC(=O)C23CC4CC(CC(C4)C2)C3)CC1,-8.68%,
CCOCCc1nn2c(=O)cc(COC(=O)CNC(=O)c3ccc(C(C)(C)C)cc3)nc2s1,-6.71%,
Cc1nn(-c2ccc(N3CCCCC3)nn2)c(C)c1CCC(=O)NCc1ccc(F)cc1,,79.4 µM (active)
Cc1ccc(S(=O)(=O)Nc2nc3ccccc3nc2N2CCc3ccccc3C2)cc1,-0.716%,
CC1CCN(c2ccc([N+](=O)[O-])cc2C(N)=O)CC1,-19.3%,
COc1ccc(OC)c(-c2noc(N3CCN(c4cc(Cl)ccc4C)CC3)n2)c1,0.334%,
Cc1ccccc1Cn1nc(C)c(NC(=O)c2cc(-c3ccc(F)cc3)on2)c1C,2.54%,
CCOc1ccccc1NC(=O)CN1CCN(S(=O)(=O)c2ccc(Br)cc2)CC1,7.77% [at 57.1 µM],
CCS(=O)(=O)N1CCc2cc(C(=O)NCc3ccc(C)cc3)ccc21,-4.46%,
COC(=O)c1ccc2c(c1)N(CC(=O)Nc1ccc(C)c(C)c1)C(=O)c1ccccc1S2,-1.49%,
COc1ccc(/C=C2\SC(=S)N(CCC(=O)Nc3cccc(C(=O)O)c3)C2=O)cc1OC,,50.1 µM (active)
O=C(CSc1oc(-c2ccco2)nc1S(=O)(=O)c1ccc(Cl)cc1)c1ccccc1,15.2%,
Cc1c(C)c(C)c(S(=O)(=O)NCCc2ccccn2)c(C)c1C,-3.43%,
COCCN1C(=O)N[C@@H](c2ccccc2)C(C(=O)OC)=C1C,,inactive
CCCCNc1ccc(-c2nc(-c3ccncc3)no2)cc1[N+](=O)[O-],-14.3%,
Cc1ccc(S(=O)(=O)c2c(Nc3cccc(Cl)c3)sc(C(=O)c3ccc4c(c3)OCO4)c2N)cc1,-15.3%,
COc1ccc(CNC(=O)CCc2c(C)nn(-c3ccc(N4CCCC4)nn3)c2C)cc1,,79.4 µM (active)
CCN(CCCNC(=O)Cn1ncc2c([nH]c3ccccc32)c1=O)c1cccc(C)c1,-10.1%,
COc1ccccc1N1CCN(C(=O)C2CCN(S(=O)(=O)c3c(C)noc3/C=C/c3ccc(C)cc3)CC2)CC1,-12.4%,
Cn1c(=O)c2c(SCC(=O)NCC3CCCO3)nc(-c3ccccc3F)nc2n(C)c1=O (stereo not drawn),6.48%,
COc1ccc(CCNC(=O)C(=O)NCC(c2ccco2)S(=O)(=O)c2cccs2)cc1OC (stereo not drawn),3.47%,
COc1ccc(S(=O)(=O)Nc2cc3c(C(=O)OC(C)C)c(C)oc3c3ccccc23)cc1,-13.1%,
CCOc1ccccc1CNCc1c(C(=O)O)c(C)n(Cc2ccc(C)cc2)c1C,-15.7%,
Oc1ccc(/C=N/N(Cc2ccccc2)c2ccccc2)cc1,,39.8 µM (active)
C=CCn1c2ccccc2c2nnc(SC(CC)C(=O)Nc3nc(C)c(C(=O)OCC)s3)nc21 (stereo not drawn),0.0442%,
